# The supplement of paper PMC11732987, “Enantioselective OTUD7B fragment discovery through chemoproteomics screening and high-throughput optimisation” (Communications Chemistry, 2025)
# Unmarked numbers belong to inactive results.
# Legend:
# Test in all cases: log2 ratio of Biotin-Ahx-Ub-VS probe labelling (fragment/DMSO); higher = less target engagement (more negative = stronger competition), active = hit call of the paper (q ≤ 0.05, log2 ratio ≤ -1)
# Settings in all cases: compound concentration: 200 uM; treatment time: 3 h
# OTUD6B = molecular target: T1, OTUD6B (UniProt Q8N6M0)
# T1 sequence (whole entry): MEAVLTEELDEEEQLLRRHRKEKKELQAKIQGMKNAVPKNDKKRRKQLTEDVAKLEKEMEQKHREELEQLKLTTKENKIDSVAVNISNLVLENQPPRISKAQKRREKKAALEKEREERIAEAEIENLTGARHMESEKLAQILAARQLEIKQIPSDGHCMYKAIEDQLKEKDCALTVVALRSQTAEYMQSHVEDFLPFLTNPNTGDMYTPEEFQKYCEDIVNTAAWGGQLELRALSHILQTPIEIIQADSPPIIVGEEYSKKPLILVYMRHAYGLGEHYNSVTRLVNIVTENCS
# Method in brief: (§1)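 Fragment (200 µM) or vehicle was incubated for 3 h with triplicate HEK293T lysate samples of 495 µg, which were then treated with Biotin-Ahx-Ub-VS at 0.5 µM final for 1 h. Labelled DUBs were enriched on NeutrAvidin, digested with LysC and trypsin, and analysed by diaPASEF LC-MS/MS. Values are average log2 fragment/vehicle ratios from an unpaired t-test on global-median-normalised Spectronaut label-free quantities, using proteins with ≥2 unique peptides.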
# OTUD7B = molecular target: T2, OTUD7B (UniProt Q6GQQ9)
# T2 sequence (whole entry): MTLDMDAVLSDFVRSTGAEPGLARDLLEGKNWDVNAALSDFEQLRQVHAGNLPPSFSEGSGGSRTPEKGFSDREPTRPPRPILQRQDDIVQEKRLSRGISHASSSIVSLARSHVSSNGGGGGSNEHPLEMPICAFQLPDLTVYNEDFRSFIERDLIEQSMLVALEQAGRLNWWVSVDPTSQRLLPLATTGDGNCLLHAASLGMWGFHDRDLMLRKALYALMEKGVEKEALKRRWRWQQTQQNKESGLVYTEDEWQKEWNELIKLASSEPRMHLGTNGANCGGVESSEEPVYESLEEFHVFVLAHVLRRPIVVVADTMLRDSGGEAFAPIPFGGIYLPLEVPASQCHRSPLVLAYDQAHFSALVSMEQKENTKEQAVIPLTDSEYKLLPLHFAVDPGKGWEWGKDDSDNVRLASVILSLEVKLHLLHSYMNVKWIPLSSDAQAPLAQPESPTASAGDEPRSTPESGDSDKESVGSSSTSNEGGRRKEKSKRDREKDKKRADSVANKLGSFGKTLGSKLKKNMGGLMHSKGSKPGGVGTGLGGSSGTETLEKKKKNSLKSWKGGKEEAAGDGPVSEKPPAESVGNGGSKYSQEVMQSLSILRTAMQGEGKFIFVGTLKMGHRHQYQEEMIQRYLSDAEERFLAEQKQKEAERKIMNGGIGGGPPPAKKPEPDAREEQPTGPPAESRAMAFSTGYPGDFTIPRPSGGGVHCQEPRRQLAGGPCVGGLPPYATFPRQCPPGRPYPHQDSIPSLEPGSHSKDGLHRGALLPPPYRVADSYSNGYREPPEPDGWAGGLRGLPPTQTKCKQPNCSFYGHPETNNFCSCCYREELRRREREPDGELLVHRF
# Method in brief: as §1
# PRPF8 = PRPF8 (UniProt Q6P2Q9)
# Method in brief: as §1
# PSMD7 = molecular target: T3, PSMD7 (UniProt P51665)
# T3 sequence (whole entry): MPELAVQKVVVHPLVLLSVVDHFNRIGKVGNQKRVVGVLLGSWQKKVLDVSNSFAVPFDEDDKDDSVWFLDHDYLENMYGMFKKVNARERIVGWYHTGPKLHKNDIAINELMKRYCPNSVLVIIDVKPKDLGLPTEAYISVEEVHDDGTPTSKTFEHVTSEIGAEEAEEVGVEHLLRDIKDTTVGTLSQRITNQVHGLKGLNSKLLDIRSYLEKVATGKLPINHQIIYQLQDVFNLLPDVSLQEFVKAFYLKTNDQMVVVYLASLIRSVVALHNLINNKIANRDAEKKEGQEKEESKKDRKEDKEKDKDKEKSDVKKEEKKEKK
# Method in brief: as §1
# UCHL1 = UCHL1 (UniProt P09936)
# Method in brief: as §1
# UCHL3 = molecular target: T4, UCHL3 (UniProt P15374)
# T4 sequence (whole entry): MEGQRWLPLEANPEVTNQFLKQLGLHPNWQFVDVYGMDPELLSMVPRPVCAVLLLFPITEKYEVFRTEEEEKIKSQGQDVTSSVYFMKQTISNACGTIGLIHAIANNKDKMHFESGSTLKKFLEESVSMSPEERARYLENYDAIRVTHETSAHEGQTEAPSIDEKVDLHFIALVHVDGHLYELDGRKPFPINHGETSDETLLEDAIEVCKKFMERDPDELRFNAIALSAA
# Method in brief: as §1
# UCHL5 = molecular target: T5, UCHL5 (UniProt Q9Y5K5)
# T5 sequence (whole entry): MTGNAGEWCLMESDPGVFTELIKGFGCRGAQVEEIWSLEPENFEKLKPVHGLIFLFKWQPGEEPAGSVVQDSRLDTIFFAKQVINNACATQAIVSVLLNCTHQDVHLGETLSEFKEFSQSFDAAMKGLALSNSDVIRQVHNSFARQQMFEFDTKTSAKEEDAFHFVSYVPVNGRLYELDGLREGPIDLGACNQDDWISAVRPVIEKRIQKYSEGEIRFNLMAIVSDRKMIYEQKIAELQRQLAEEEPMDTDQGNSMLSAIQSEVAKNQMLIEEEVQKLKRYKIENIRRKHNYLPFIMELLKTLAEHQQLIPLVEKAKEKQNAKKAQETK
# Method in brief: as §1
# USP10 = USP10 (UniProt Q14694)
# Method in brief: as §1
# USP15 = molecular target: T6, USP15 (UniProt Q9Y4E8)
# T6 sequence (whole entry): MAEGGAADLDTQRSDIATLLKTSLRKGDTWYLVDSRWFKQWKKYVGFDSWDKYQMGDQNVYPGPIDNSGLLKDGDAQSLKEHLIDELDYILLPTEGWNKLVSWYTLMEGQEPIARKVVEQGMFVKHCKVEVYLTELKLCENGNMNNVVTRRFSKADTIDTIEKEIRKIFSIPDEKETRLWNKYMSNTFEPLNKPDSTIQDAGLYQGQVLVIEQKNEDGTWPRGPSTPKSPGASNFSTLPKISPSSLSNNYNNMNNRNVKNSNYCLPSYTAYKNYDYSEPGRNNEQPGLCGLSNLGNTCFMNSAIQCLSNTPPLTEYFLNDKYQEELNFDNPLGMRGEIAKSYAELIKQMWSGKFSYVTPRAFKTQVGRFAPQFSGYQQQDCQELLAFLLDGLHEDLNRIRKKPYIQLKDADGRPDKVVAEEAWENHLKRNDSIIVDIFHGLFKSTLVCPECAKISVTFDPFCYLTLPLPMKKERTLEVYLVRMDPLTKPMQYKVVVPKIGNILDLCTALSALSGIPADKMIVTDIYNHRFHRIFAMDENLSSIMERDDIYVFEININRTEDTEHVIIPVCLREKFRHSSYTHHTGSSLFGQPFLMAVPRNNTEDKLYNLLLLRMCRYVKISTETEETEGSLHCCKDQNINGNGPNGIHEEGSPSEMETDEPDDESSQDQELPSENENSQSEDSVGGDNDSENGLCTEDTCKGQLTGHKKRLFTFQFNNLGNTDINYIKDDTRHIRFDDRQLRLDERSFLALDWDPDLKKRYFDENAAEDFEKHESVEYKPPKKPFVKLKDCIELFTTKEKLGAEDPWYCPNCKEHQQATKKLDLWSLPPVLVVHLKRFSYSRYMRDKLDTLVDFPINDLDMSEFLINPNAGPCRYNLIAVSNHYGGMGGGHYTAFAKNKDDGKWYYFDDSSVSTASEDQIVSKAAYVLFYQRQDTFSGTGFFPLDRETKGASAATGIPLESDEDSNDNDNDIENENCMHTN
# Method in brief: as §1
# USP16 = USP16 (UniProt Q9Y5T5)
# Method in brief: as §1
# USP16, sequence (Q9Y5T5 whole entry, looked up): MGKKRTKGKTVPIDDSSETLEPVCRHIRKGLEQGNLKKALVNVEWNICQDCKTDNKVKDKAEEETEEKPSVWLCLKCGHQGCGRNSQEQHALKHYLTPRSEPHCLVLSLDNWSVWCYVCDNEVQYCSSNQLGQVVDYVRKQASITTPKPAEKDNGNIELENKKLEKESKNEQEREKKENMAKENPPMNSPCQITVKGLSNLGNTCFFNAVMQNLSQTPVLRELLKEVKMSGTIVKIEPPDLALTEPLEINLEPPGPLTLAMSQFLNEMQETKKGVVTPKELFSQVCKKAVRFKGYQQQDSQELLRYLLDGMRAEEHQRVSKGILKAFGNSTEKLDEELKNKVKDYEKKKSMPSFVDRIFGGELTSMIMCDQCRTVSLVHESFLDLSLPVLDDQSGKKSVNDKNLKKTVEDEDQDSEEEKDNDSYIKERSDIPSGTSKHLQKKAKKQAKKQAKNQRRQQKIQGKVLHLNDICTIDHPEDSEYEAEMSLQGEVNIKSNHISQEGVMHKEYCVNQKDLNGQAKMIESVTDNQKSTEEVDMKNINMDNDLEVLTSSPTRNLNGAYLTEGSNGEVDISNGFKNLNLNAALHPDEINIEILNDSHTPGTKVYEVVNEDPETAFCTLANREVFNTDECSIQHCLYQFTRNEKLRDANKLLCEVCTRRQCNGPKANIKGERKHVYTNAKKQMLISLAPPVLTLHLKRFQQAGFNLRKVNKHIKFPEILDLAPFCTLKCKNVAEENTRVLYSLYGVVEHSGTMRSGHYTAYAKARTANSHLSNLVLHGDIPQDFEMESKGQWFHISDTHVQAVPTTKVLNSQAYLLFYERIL
# UCHL1, sequence (P09936 whole entry, looked up): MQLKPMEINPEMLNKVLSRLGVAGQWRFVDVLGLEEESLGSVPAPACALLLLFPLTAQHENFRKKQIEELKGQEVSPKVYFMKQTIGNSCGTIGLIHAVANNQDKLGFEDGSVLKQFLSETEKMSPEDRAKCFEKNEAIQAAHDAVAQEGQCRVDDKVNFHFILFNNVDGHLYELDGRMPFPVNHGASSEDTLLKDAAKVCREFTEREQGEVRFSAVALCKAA
# USP10, sequence (Q14694 whole entry): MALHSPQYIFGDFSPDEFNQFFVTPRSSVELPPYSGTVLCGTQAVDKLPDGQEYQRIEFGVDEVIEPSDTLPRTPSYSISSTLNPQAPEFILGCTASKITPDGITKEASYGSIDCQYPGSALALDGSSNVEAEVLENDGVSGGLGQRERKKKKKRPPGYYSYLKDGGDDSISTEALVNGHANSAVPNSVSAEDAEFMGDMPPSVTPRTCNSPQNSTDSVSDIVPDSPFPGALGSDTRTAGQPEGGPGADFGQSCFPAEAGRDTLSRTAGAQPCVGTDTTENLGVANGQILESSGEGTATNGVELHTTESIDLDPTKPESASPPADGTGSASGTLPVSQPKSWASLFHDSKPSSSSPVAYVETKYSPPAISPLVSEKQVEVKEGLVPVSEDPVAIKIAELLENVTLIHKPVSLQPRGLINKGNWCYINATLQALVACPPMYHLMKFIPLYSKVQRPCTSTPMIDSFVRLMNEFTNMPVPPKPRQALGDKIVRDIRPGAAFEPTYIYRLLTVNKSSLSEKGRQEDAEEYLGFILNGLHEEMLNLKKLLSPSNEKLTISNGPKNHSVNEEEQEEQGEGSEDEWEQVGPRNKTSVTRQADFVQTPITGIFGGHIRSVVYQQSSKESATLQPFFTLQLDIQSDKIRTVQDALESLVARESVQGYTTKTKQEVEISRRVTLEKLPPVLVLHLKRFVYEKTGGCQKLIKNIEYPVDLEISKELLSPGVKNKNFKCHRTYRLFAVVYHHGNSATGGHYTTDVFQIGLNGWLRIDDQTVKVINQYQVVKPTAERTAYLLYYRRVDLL
compound,measurement,setting,value
C#Cc1cccc(NC(=O)CCl)c1,log2 ratio of Biotin-Ahx-Ub-VS probe labelling,OTUD6B,-0.196
same,log2 ratio of Biotin-Ahx-Ub-VS probe labelling,OTUD7B,-1.43 (active)
same,log2 ratio of Biotin-Ahx-Ub-VS probe labelling,PRPF8,0.296
same,log2 ratio of Biotin-Ahx-Ub-VS probe labelling,PSMD7,-0.0915
same,log2 ratio of Biotin-Ahx-Ub-VS probe labelling,UCHL1,-1.61 (active)
same,log2 ratio of Biotin-Ahx-Ub-VS probe labelling,UCHL3,-1.39 (active)
same,log2 ratio of Biotin-Ahx-Ub-VS probe labelling,UCHL5,-0.324
same,log2 ratio of Biotin-Ahx-Ub-VS probe labelling,USP10,-0.0542
same,log2 ratio of Biotin-Ahx-Ub-VS probe labelling,USP15,-0.414
same,log2 ratio of Biotin-Ahx-Ub-VS probe labelling,USP16,-0.23
